This is one part of the list. The source made the active and inactive calls. The rule behind the calls is not given here.
What follows are compounds tested against 5-hydroxytryptamine receptor 5A (Homo sapiens) (UniProt P47898) (assay: HTR5A inverse agonists, retest of hits, confirmation, cell-based, luminescence (AID 504916;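 note: 0% = cells with DMSO and 100% = no cells with DMSO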)). Details: HTR5A-expressing cells, inverse agonism, at 9.3 µM, active compounds read high.
5-hydroxytryptamine receptor 5A (Homo sapiens), sequence (P47898 whole entry, looked up): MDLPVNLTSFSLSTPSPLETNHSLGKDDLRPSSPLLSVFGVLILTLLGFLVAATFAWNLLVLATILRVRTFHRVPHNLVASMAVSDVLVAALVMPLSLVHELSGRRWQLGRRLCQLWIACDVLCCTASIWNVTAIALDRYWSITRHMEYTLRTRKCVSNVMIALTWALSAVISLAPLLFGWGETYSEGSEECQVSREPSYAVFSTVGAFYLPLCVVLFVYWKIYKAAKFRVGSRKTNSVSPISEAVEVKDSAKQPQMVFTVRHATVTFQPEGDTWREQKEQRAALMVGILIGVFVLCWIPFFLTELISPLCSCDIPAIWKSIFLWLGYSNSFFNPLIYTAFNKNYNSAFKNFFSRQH

inhibition, inactive:
CCCCCCCCc1c(O)nc(-n2[nH]c(C)c(CCO)c2=O)[nH]c1=O -15.1%
COc1ccc(-c2nnc(SC(C)C(=O)NC3CC3)o2)cc1 (configuration not stated) 1.03%
Cc1noc(C)c1COc1cccc(C(=O)Nc2cccnc2)c1 4.42%
O=C(/C=C/c1ccc(Cl)c([N+](=O)[O-])c1)c1ccc(O)cc1 -8.27%
O=c1ccc2c(-c3ccccc3S(=O)(=O)O)c3ccc(O)c(O)c3oc-2c1O -16.7%
Cc1cc(C)n(-c2ccc(Cl)c(C(=O)O)n2)n1 -6.82%
CCOC(=O)NC(=O)C(=CNc1cccc(OC)c1)C(=O)NC(=O)OCC -98.8%

From PubChem BioAssay AID504916 (The Scripps Research Institute Molecular Screening Center, 2011)
